Assay [1] is described as follows: reduced mouse 2C T cell binding to pMHC/ICAM-1 vesicles – MLPCN validation set, flow cytometry, LFA-1/ICAM-1 modulator project, pilot screen (AID 2523;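 active = response below a set limit, under 55% cells CD8-positive and vesicle-bound, and CD8 cells' 90th-percentile brightness under 279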;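 for vesicle binding response: mean PE anti-B7-1 fluorescence of CD8+ cells relative to row control; 100% = QL9-loaded vesicles with DMSO vehicle in the same plate row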). Particulars: 2C mouse CD8+ T cells, at 7 µM, stronger effect = lower value; double positive events: measured here: CD8+/vesicle+ event percentage. (In general: Flow cytometry measures light scatter and fluorescence of single cells or particles in a stream.)

Assay [2] deals with Integrin beta-1 (Homo sapiens) + Integrin alpha-4 (Homo sapiens) (UniProt P13612+P05556). The assay is described as follows: alpha4beta1 integrin LIBS antibody binding reduction – U937 cells, HUTS-21 mAb, flow cytometry, validation set, VLA-4 allosteric modulator project, pilot screen (AID 2674;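 active = inhibition above 50%, about 3 SD of the validation set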;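 note: antibody binding induced by the VLA-4 ligand LDV present at three times its Kd; 0% = LDV ligand with antibody and no compound and 100% = antibody without LDV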). Conditions: HUTS-21 LIBS mAb binding, at 6.7 µM, stronger effect = higher value.
Assay [3] can be described thus: calorie-restriction mimetic ROS inhibitors, yeast – validation compound set, pilot screen (AID 2706;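 active = superoxide response below 65% of plate, a cut near 3 SD across the whole screen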;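 note: yeast exposed to compound for one week at 30 degrees C before staining; 100% = mean of all compound wells on the same plate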). Particulars: S. cerevisiae aging, superoxide DHE fluorescence; at 10 µM; stronger effect = lower value.
Assay [4] concerns the target Beta-adrenergic receptor kinase 1 (Homo sapiens) (UniProt P25098). The assay can be described thus: GRK2 binders displacing RNA aptamer, biochemical, validation, human GRK2, bead flow cytometry (AID 488806;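 active = aptamer binding inhibition above 30%, about 3 SD of noise from non-fluorescent compounds; inactive = inhibition at or below 30%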). Conditions: bead-bound GRK2, FAM-aptamer displacement, at 10 µM, stronger effect = higher value.
Assay [5] deals with AP-2 complex subunit beta (Homo sapiens) (UniProt P63010). The assay can be described thus: beta-arrestin/AP2 interaction blockers – biochemical, validation set, GST-AP2 beads, flow cytometry, pilot screen (AID 504541;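 active = inhibition above 54%, about 3 SD of non-fluorescent compounds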;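 note: AP2 carries R879A mutation and is captured from E. coli lysate; bead-bound FITC arrestin peptide fluorescence measuring arrestin peptide binding to AP2; 0% = DMSO wells and 100% = excess unlabeled arrestin peptide control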). Conditions: FITC arrestin peptide, at 10 µM, stronger effect = higher value.
A short description of assay [6]: cytosolic pH regulators acting via V-ATPase – S. cerevisiae, pHLuorin, HTS validation (AID 504600; in the data active = response above about 15%;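 note: plate controls were DMSO for no effect and reference compound for full effect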). Conditions: V-ATPase proton transport, at 10 µM, stronger effect = higher value.
In assay [7] the test system is anti-desmoglein-3 scFv antibody binding to human DSG3. The assay can be described thus: blockers of pathogenic pemphigus antibody–desmoglein-3 binding – biochemical, validation compound set, bead-based, flow cytometry, pilot screen (AID 588368;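 active = binding below the plate cutoff, the plate median minus 3 SD, with a reading above zero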;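 note: signal is the median channel fluorescence of bead-bound GFP antibody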). Conditions: Protein G beads, DSG3-Fc, scFv-GFP binding, at 10 µM, stronger effect = lower value.
The subject of assay [8] is Botulinum neurotoxin type F light chain protease (Clostridium botulinum). The assay can be described thus: Clostridium botulinum type F light chain protease inhibitors, microsphere substrate cleavage, validation (AID 588459). Particulars: multiplex microsphere protease substrate cleavage assay, flow cytometry; at 10 µM; stronger effect = higher value.
Assay [9] deals with Botulinum neurotoxin type A (Clostridium botulinum) (UniProt P0DPI0). The assay can be described thus: BoNT/A light chain protease inhibitors, biochemical, multiplex microsphere flow cytometry, validation set (AID 588460). Conditions: at 10 µM, stronger effect = higher value.
The target in assay [10] is Lethal factor (Bacillus anthracis) (UniProt P15917). The assay is described as follows: Bacillus anthracis lethal factor inhibition, microsphere flow cytometry protease assay, validation at 10 µM (AID 588461). Conditions: multiplex microsphere protease cleavage assay, stronger effect = higher value.
The nature of assay [11]: Nile Red efflux blockade in pump-expressing yeast – validation compound set, multiplex, phenotypic, pilot screen (AID 588506;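 active = efflux inhibition above 0.42, the validation set average plus 4 SD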;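 note: Nile Red retained in cells so higher fluorescence means more efflux inhibition; 0 = negative control wells and 1 = enniatin B 25 µM full block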). Particulars: S. cerevisiae pump-expressing triplex, Nile Red efflux flow cytometry; at 10 µM; stronger effect = higher value.
In assay [12] the target is ATP-binding cassette sub-family B member 6 (Homo sapiens) (UniProt Q9NP58). The assay can be described thus: blockers of ABCB6-driven porphyrin uptake – K562-ABCB6 cells, flow cytometry, validation set, pilot screen (AID 588550;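 active = inhibition above the screen-wide mean plus 3 SD, about 51%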;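 note: 0% = DMSO wells and 100% = benzethonium chloride 70 µM positive control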). Particulars: K562-ABCB6 porphyrin accumulation, 1 h, at 10 µM, stronger effect = higher value.
The nature of assay [13]: AML differentiation inducers, ER-HoxA9 marrow cells – cell-based, GFP/MAC1 double positive, flow cytometry, validation set, primary screen (AID 588685;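 active = differentiation response of at least 50%, scaled between solvent and reference control, from cells with both markers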;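 note: compound exposure lasts four days before antibody staining and flow analysis; 0% = DMSO wells and 100% = 5 µM fulvestrant positive control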). Particulars: stronger effect = higher value.
Assay [14] is described as follows: hit retest on RPL19A-GFP reporter strain – cell-based, S. cerevisiae, flow cytometry, cherry picks, mother/daughter gates, confirmation (AID 2270;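 active = GFP response below 50% of the DMSO control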). Conditions: 3 h, at 10 µM, stronger effect = lower value, 100 = same GFP as DMSO wells.
Assay [15] can be described thus: yeast TOR pathway reporter LAP4-GFP change – cell-based, cherry picks, flow cytometry, mother/daughter gates, confirmation (AID 2271;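 active = GFP response above 150% of the DMSO control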;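 note: ratio of sample to DMSO plate mean so 100% equals DMSO level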). Particulars: S. cerevisiae LAP4-GFP strain, 3 h, at 10 µM, stronger effect = higher value.
The nature of assay [16]: TOR pathway CIT2 reporter hit retest – S. cerevisiae, GFP fusion, cherry picks, mother/daughter gates, confirmation (AID 2274;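 active = GFP response above 150% of the DMSO level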). Particulars: S. cerevisiae CIT2-GFP strain, flow cytometry, 3 h, at 10 µM, stronger effect = higher value.
Where [17] appears, read: measured here: daughter cell gate.
[18] abbreviates: measured here: mother cell gate.
The mark [19] stands for this setting: measured here: daughter cell gate response.
Setting [20] is: measured here: mother cell gate response.

Active and inactive are the calls of the source. Unless noted, the rule behind the calls is not given here.

Data on 6 compounds can be found in PubChem BioAssay.

Sequence of Lethal factor (Bacillus anthracis) (P15917 whole entry, looked up): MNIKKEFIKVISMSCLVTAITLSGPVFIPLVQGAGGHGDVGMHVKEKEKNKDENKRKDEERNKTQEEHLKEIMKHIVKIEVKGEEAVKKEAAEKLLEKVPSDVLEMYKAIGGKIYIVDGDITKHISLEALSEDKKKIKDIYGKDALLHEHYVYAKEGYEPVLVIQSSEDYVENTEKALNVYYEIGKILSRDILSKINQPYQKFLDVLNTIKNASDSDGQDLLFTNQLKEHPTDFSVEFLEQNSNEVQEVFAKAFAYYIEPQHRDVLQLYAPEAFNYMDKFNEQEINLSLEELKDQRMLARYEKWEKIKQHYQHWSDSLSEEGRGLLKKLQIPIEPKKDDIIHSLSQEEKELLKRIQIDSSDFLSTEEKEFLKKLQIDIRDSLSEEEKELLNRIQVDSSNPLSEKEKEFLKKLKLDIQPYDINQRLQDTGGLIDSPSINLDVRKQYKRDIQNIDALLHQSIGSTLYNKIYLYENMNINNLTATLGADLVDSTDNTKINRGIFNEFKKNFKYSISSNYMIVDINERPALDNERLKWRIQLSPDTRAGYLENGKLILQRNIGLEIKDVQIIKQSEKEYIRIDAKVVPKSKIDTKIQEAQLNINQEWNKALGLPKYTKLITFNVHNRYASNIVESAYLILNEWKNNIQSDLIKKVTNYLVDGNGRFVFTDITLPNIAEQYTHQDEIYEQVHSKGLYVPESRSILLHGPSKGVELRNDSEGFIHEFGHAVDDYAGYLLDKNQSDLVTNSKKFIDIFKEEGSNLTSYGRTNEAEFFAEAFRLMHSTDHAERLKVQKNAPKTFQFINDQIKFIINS
Sequence of Botulinum neurotoxin type A (Clostridium botulinum) (P0DPI0 whole entry, looked up): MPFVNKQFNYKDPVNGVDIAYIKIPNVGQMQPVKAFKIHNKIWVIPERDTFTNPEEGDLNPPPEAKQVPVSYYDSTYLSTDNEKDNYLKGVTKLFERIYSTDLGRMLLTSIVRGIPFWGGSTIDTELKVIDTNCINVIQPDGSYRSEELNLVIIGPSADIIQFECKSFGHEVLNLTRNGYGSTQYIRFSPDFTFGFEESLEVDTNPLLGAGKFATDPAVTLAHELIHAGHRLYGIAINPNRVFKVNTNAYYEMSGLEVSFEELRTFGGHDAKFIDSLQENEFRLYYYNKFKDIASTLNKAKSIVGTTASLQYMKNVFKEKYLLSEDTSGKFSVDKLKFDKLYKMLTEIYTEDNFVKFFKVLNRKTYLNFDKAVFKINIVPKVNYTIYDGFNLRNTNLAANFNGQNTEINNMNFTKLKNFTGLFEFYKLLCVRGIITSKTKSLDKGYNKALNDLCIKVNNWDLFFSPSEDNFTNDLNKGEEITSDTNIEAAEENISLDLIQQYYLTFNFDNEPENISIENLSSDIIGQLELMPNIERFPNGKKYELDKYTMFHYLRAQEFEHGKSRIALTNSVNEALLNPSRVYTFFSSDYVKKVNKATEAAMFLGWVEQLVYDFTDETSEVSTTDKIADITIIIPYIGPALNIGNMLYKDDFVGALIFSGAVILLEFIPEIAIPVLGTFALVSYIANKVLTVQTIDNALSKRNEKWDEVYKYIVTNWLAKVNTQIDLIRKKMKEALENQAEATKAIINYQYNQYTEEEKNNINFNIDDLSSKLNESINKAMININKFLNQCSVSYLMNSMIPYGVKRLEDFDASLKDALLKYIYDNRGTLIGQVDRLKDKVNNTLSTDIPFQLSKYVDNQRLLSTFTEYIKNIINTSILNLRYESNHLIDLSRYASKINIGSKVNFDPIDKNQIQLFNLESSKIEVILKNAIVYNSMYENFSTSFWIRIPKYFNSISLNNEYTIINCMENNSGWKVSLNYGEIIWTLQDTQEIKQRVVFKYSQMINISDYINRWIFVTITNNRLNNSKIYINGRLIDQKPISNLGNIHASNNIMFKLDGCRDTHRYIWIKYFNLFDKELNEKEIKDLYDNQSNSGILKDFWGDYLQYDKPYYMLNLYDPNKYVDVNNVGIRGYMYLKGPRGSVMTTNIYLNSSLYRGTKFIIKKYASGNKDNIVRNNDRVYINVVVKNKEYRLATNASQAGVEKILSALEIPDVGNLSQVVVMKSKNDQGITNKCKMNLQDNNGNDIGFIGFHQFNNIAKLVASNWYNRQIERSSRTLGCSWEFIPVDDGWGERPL
Sequence of Beta-adrenergic receptor kinase 1 (Homo sapiens) (P25098 whole entry, looked up): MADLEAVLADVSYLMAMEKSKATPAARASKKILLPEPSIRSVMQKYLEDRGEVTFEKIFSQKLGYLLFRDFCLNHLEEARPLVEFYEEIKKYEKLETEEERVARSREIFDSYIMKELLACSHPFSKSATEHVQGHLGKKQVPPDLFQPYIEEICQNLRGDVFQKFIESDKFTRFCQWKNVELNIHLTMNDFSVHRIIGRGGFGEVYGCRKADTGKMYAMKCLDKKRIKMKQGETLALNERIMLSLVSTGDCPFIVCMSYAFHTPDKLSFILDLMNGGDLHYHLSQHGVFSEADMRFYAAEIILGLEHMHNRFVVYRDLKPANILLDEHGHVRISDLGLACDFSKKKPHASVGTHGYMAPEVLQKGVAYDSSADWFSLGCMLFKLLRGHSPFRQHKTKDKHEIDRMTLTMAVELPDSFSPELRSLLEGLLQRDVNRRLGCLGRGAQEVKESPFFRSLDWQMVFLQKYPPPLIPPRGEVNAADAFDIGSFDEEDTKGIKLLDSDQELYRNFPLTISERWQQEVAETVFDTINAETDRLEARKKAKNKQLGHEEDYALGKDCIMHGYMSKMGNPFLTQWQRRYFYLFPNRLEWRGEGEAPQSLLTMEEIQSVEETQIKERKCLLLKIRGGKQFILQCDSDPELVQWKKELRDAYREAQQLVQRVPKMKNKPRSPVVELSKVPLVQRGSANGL
Sequence of Integrin beta-1 (Homo sapiens) + Integrin alpha-4 (Homo sapiens) (P05556 whole entry, looked up): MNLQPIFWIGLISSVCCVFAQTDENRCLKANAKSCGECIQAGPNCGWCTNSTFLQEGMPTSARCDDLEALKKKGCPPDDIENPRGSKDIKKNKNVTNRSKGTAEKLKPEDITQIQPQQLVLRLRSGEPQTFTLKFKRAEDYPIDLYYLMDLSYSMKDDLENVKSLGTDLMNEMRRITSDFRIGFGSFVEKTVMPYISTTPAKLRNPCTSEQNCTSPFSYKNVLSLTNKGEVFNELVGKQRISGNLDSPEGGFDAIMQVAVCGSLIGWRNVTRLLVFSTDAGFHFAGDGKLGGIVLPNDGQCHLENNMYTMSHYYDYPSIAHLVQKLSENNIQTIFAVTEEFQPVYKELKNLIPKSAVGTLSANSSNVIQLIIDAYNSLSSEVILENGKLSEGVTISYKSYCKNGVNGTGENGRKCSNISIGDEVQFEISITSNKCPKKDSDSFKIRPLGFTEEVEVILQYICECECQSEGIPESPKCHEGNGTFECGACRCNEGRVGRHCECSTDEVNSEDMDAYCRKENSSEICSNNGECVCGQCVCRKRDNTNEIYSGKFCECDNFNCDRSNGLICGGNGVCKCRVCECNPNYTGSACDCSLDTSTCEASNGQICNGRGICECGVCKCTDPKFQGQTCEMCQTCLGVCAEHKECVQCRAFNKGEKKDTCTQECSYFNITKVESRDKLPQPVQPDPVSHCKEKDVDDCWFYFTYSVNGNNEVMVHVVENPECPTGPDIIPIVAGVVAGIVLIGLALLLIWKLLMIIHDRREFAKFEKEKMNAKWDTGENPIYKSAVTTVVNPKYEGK
Sequence of Integrin beta-1 (Homo sapiens) + Integrin alpha-4 (Homo sapiens) (P13612 whole entry, looked up): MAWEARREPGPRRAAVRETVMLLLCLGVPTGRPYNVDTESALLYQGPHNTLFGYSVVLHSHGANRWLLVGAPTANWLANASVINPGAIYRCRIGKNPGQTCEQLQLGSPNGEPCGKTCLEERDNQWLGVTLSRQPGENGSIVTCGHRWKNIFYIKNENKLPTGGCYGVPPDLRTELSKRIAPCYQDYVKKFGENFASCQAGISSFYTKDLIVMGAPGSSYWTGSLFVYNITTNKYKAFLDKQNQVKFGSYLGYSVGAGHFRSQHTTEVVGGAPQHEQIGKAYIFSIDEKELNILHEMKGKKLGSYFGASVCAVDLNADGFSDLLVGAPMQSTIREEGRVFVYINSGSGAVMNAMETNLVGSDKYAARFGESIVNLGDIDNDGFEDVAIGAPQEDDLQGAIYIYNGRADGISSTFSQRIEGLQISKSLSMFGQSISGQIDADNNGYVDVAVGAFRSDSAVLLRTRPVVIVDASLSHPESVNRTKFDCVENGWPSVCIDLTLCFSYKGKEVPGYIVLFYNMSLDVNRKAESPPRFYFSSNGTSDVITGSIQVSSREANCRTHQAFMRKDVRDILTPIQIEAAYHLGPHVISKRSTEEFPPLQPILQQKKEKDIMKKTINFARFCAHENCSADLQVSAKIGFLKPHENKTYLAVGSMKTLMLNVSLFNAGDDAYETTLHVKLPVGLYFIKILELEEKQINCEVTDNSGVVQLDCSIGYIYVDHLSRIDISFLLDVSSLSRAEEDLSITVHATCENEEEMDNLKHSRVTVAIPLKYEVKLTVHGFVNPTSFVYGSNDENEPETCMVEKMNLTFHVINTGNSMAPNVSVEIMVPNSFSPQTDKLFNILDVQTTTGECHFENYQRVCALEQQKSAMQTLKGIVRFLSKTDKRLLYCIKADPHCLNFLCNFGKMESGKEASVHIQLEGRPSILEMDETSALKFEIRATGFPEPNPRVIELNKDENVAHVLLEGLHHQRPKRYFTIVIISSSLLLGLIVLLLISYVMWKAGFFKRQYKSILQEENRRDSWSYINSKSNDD

For `Clc1ccc(COC(Cn2ccnc2)c2ccc(Cl)cc2Cl)c(Cl)c1` (configuration not stated), the double positive events in assay [1] turned out to be 71.9%. Moreover, the vesicle binding response in [1] is 306% (inactive). For the same compound, the inhibition – broadly, the drop in the measured response relative to a control, in per cent – in assay [2] is -1.12% (inactive); in assay [5], -8.06% (inactive); in assay [8], 0.4% (inactive); in [9], -0.5% (inactive); in assay [10] it was -5.1% (inactive); in assay [12], 5% (inactive). The superoxide response (% of plate) in [3] was 76.7% (inactive). The aptamer binding inhibition in assay [4] was 4% (inactive). Besides, the response in assay [6] was 75% (active). Besides, the binding (% of control) in assay [7] was 104% (inactive). Besides, the efflux inhibition (fraction of control) in assay [11] is 0.33 (inactive). Also, the differentiation response in assay [13] is -1.05% (inactive).

`CN1C(=O)C(=Cc2ccc(SC3CCCCC3)o2)C(=O)N(C)C1=O`: the GFP response vs DMSO in assay [14] is 95.8% (inactive); in [14] (setting [17]), 98.3%; in [14] (setting [18]) it was 92.3%. The GFP response relative to DMSO in assay [15] is 143% (inactive); in [15] (setting [19]) it was 134%; in assay [15] (setting [20]), 150%. In addition, the GFP response, % of DMSO in assay [16] was 83.5% (inactive); in assay [16] (setting [17]), 84.1%; in assay [16] (setting [18]), 77.8%.

`Cc1nc2ccccc2c(=O)n1-c1ccc(C(=O)O)cc1` returned a double positive events in assay [1] of 63.4%. Moreover, the vesicle binding response in [1] was 165% (inactive). Further, the inhibition in assay [2] is 2.93% (inactive); in [5], 34.5% (inactive); in assay [8] it was 0.9% (inactive); in assay [9] it was -0.2% (inactive); in [10], -5.6% (inactive); in assay [12] it was -3% (inactive). For the same compound, the superoxide response (% of plate) in [3] was 96.8% (inactive). Besides, the aptamer binding inhibition in assay [4] was 3% (inactive). The response in assay [6] was -10.1% (inactive). The binding (% of control) in assay [7] is 101% (inactive). In addition, the efflux inhibition (fraction of control) in assay [11] is -0.43 (inactive). Also, the differentiation response in [13] is -8.96% (inactive).

Regarding `CCN1C(=O)NC(=O)/C(=C\c2cn(CC(=O)N3CCCC3)c3ccccc23)C1=O`, the GFP response vs DMSO in assay [14] is 97.3% (inactive); in [14] (setting [17]), 97.3%; in assay [14] (setting [18]), 96.9%. In addition, the GFP response relative to DMSO was 102% (inactive) in assay [15], 102% in assay [15] (setting [19]) and 102% in assay [15] (setting [20]). For the same compound, the GFP response, % of DMSO in assay [16] was 100% (inactive); in assay [16] (setting [17]), 101%; in [16] (setting [18]) it was 100%.

Take `COc1ccc(-c2[nH]ncc2CN(C)C(C)c2ccon2)c(OC)c1` (configuration not stated): the inhibition in assay [8] is 1.9% (inactive); in assay [9] it was 1.4% (inactive); in assay [10], 0% (inactive).

With `COc1ccc2[nH]cc(C(=O)CCl)c2c1`, the inhibition in assay [8] was -3.7% (inactive); in assay [9], -1.3% (inactive); in assay [10], -5.3% (inactive).
